Bioassay records from PubChem.
M1 antag – human M1 muscarinic receptor antagonists, primary screen, CHO-K1 cells, Fluo-8 calcium fluorescence, 1536-well; CHO-K1 hM1, ACh EC80 antagonist; inhibition, % at 3 µM; hit rate 1.3% among 360,000;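 active = percent inhibition above its own plate's cutoff, namely the mean of that plate's compound wells plus 3 SD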;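 note: peak over basal fluorescence ratio during 140 s after agonist addition; 0% = ACh EC80 plus DMSO and 100% = DMSO alone without agonist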
Target sequence (P11229 whole entry, looked up): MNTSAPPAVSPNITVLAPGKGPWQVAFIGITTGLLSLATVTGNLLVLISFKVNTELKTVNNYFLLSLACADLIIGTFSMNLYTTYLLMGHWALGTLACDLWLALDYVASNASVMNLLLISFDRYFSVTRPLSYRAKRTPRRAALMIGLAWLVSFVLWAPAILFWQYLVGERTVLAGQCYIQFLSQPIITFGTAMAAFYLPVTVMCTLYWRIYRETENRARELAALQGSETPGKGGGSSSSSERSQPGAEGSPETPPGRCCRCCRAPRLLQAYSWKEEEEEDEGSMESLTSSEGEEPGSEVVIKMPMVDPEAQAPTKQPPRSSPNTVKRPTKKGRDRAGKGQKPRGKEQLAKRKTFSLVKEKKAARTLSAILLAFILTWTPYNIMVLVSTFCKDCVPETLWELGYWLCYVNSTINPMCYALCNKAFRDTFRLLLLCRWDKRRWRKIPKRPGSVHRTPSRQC
M1 PAM parental – nonselective calcium activators in parental CHO-K1 cells, primary screen, counter-screen for M1 PAM project, cell-based, Fluo-8 calcium fluorescence, full deck, 1536-well; ATP EC20; 0% at ATP EC20, 100% at ATP max; hit rate 0.02% among 360,000; activation, % at 3 µM;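 active = activation above the run cutoff, the mean activation of all test compounds plus 3 SD, cut at about 40% in these data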;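 note: peak over basal fluorescence ratio in a 140 s read after ATP addition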
M1 PAM – human M1 muscarinic receptor positive allosteric modulators, primary screen, CHO-K1 cells, Fluo-8 calcium fluorescence, 1536-well; Muscarinic acetylcholine receptor M1 (Homo sapiens), P11229; AID 588819, 2011; activation, % at 3 µM; CHO-K1 hM1, ACh EC20; 0% = ACh EC20, 100% = maximal ACh; hit rate 0.088% among 360,000; in the data active = activation above about 19%, passing the limit was not always enough
M1 ag – human M1 muscarinic receptor agonists, primary screen, Fluo-8 calcium fluorescence, CHO-K1 cells, HTS; hit rate 0.33% among 360,000; CHO-K1 hM1, agonist mode; 0% DMSO, 100% acetylcholine EC100; activation, % at 3 µM; Muscarinic acetylcholine receptor M1 (Homo sapiens), P11229; AID 588814, 2011;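 active = activation above the run's mean compound activation plus 3 SD, cut at about 16% in these data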;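 note: peak over basal fluorescence ratio within a 140 s kinetic read after compound addition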
CHO-K1 Ca antag – counter-screen for M1 antagonists: effect in parental CHO-K1 cells. ATP-induced calcium, Fluo-8 fluorescence. inhibition, % at 3 µM. hit rate 0.6% among 360,000. AID 602250;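 active = inhibition above a per-plate cutoff, the plate's mean sample inhibition plus 3 SD, cut at about 24% in these data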;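 note: 0% = DMSO plus EC80 ATP and 100% = DMSO alone without ATP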
M1 ag parental – counter-screen for M1 agonists: effect in parental CHO-K1 cells; activation, % at 3 µM; Fluo-8 calcium fluorescence; scaled to maximal ATP response, vehicle zero; hit rate 0.48% among 360,000; AID 602248, 2012; in the data active = activation above about 15%;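 note: untransfected CHO-K1 host cells lacking M1 receptor as counterscreen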
Numbers without * were called inactive; . = no result shown. Most compounds without a hit are left out; they make up all but 2.3% or so of the library.

SMILES	M1 antag	M1 PAM parental	M1 PAM	M1 ag	CHO-K1 Ca antag	M1 ag parental
Cc1cccc(OC(=O)NCCOC(=O)N(O)c2ccc(Cl)cc2)c1	21.3	-4.5	-8.1	3.6	24.1*	8.0
CCOC(=O)N1CCC(NCCNC(=O)c2ccc(Cl)cc2)CC1	6.7	3.1	-1.6	21.6*	-4.2	1.2
O=c1c2sccc2n(Cc2cccc(F)c2)c(=O)n1-c1ccc(F)cc1	-7.7	1.7	3.7	-4.8	1.5	-0.2
COC(C(=O)NNC(=O)CCc1ccccc1)c1ccccc1 (stereo not given)	-11.3	10.9	8.0	-1.2	-17.3	0.1
Cc1ccccc1N(CC(=O)N/N=C/c1cc(Br)c(C)o1)S(C)(=O)=O	1.9	15.2	2.7	-5.4	-2.5	0.7
COCCNc1nc(N)c([N+](=O)[O-])c(NCc2ccccc2)n1	-1.6	-4.5	8.3	-0.8	-14.8	2.3
CCCN(CC(=O)NC(=O)NCc1ccccc1)CC(=O)Nc1ccc(F)c(F)c1F	-10.8	15.7	5.2	-5.2	-13.3	0.9
Cc1cc(NC(=O)CS(=O)(=O)c2cn(Cc3cccc(Br)c3)c3ccccc23)no1	-5.3	4.0	14.0	29.9*	-3.6	1.6
CCCCN(C)C(=O)c1nc2ccccn2c1CN1CCC[C@H]1CO	-10.1	-2.0	7.1	-4.7	-4.0	0.7
CC(=O)NCCNc1nc(NCc2cccs2)nc2ccsc12	-25.2	-2.0	-1.4	-2.9	-5.8	5.2
NS(=O)(=O)c1ccc(CCNC(=O)COC(=O)C2COc3ccccc3O2)cc1 (stereo not given)	3.3	4.4	-0.1	-3.5	-5.5	-0.1
CSc1nc(N)nc(SCC(=O)Nc2cccc(F)c2)c1C#N	24.5*	-1.3	-10.1	1.1	13.1	11.3
OC(CCN1CCCCC1)c1ccc(-c2ccccc2)cc1 (stereo not given)	1.2	21.8	-9.1	-9.4	-18.2	5.2
CCOC(=O)Cc1ccc(Nc2nc(NCCOC)nc3ccsc23)cc1	42.1*	-11.4	-30.3	-4.7	-2.4	5.3
Nc1cccc2c1C(=O)N(C(=O)c1ccc(Cl)c(S(=O)(=O)N3CCCCCC3)c1)C2=O	-24.2	10.4	2.4	-3.0	-3.0	0.1
O=C(c1ccc2c(c1)OCO2)C1CCCN(Cc2cc(F)ccc2-n2cccn2)C1 (stereo not given)	-8.9	10.4	6.7	-7.7	-13.1	0.3
CN(C)Cc1cc(C(C)(C)c2ccccc2)ccc1O	43.1*	7.2	-27.2	-5.5	-2.8	2.9
Cc1ccc(C(C(=O)NC2CCCCC2)N(Cc2ccccc2)C(=O)Cc2c[nH]c3ccccc23)o1 (stereo not given)	7.8	18.8	-6.7	-5.9	5.4	19.1*
CC1=CC(=O)C(C(C)C)=C/C1=N/OS(=O)(=O)c1ccccc1	61.3*	-19.6	-16.7	4.8	50.2*	20.2*
CCN(CC)CCN1C(=O)C(=O)/C(=C(/O)c2c(C)[nH]c(C(=O)OC)c2C)C1c1ccccc1OC (stereo not given)	8.2	-6.5	0.2	-2.2	30.9*	0.1
OC[C@@H]1CN(Cc2ccc(-c3ccccc3)cc2)C[C@H](n2cnc3c(NCc4ccncc4)ncnc32)O1	25.1	-3.6	-9.3	6.4	7.8	16.7*
CCN(CC)S(=O)(=O)c1ccc(NC(=O)C2c3ccccc3Oc3ccccc32)cc1	8.1	27.3	1.1	19.8*	-2.8	6.5
COc1cccc(CCN2CCC(CNS(=O)(=O)c3cc(-c4cc(C)no4)ccc3OC)CC2)c1	37.0*	-1.1	-22.6	-3.3	-14.4	3.1
Cc1cc(C)c2c(c1)/C(=c1/sc3n(c1=O)CN(c1ccccc1)CN=3)C(=O)N2	4.5	6.8	-3.1	-1.6	-5.3	0.1
CCOC(=O)c1ccc(CNC(=O)Cn2nnc(-c3ccccc3)n2)o1	-7.8	7.1	4.4	-3.9	-3.6	0.9
SMILES	M1 antag	M1 PAM parental	M1 PAM	M1 ag	CHO-K1 Ca antag	M1 ag parental
OC[C@@H]1CN(Cc2ccc(-c3ccccc3)cc2)C[C@H](n2cnc3c(NCc4ccco4)ncnc32)O1	18.8	-12.8	1.0	5.8	24.8*	7.6
Cc1cc(NC(=O)CS(=O)(=O)c2cn(Cc3ccccc3Cl)c3ccccc23)no1	7.2	-2.1	-1.1	11.2	-12.5	4.4
O=C1CSC(c2ccccc2Br)N1c1ccc(Cl)cn1 (stereo not given)	58.7*	17.6	-22.0	-6.4	-2.2	0.6
CC(CNC(=O)c1cc(COc2ccc3ncccc3c2)on1)c1ccccc1 (stereo not given)	43.2*	-6.0	-14.3	2.4	17.6	17.2*
COc1cccc(CN2CCCC(C(=O)c3ccc4c(c3)OCO4)C2)c1OC (stereo not given)	56.7*	15.7	-25.9	-10.7	-13.0	1.4
Nc1nc(Nc2ccccc2)nc(NCc2ccccc2)c1[N+](=O)[O-]	-5.0	14.9	3.4	-3.2	-0.9	20.0*
CCN(CC)C(=O)C1=C(C)N(Cc2ccc(OC)cc2)C(=O)C(CC(=O)NC(c2ccccc2)c2ccccc2)C1 (stereo not given)	-8.6	13.4	13.0	-5.5	-18.4	1.3
CCOC(=O)c1oc2ccc(Br)cc2c1COC(=O)C1=COCCO1	56.9*	-13.9	-25.0	-7.4	-12.5	0.2
CC(=O)Cn1c(N2CCC(Cc3ccccc3)CC2)nc2c1c(=O)[nH]c(=O)n2C	-48.5	23.3	21.5*	-1.0	-17.1	-0.5
CCCCN1C(=O)C(=O)NC[C@@H]1Cc1ccc(O)cc1	.	-0.2	.	.	-9.5	0.9
COc1ccc2[nH]c(C(=O)N(C)c3ccc(F)cc3F)cc2c1	-1.4	14.7	4.1	-1.4	-6.6	4.0
N#C/C(=C\C=C\c1ccccc1)C(=O)NCc1ccco1	4.1	12.6	3.3	3.1	-1.6	5.1
O=C(CN1CCN(C(c2ccccc2)c2ccccc2)CC1)N1N=CCC1c1ccccc1 (stereo not given)	48.0*	17.7	-24.7	-5.5	-9.4	4.9
Cc1cc([N+](=O)[O-])nn1Cc1ccc(C(=O)N/N=C/c2ccc(O)cc2O)cc1	-6.6	22.2	3.0	-2.2	-8.0	0.7
COC(=O)C1=C(C)Nc2nc3ccccc3n2C1c1cc(OC)c(OC)c(OC)c1 (stereo not given)	-8.0	19.7	1.0	-5.3	0.5	17.2*
CC1CN(C(=O)COc2ccc3c(-c4ccccc4)cc(=O)oc3c2)CC(C)O1 (stereo not given)	29.4*	-11.4	-14.1	-2.1	-9.7	0.8
